Laboratory results as given in paper PMC11062922 (Nature Chemical Biology, 2023).
Like-named read-outs stand apart in the source and are kept apart here.

Experiments:
AAK1 = system: AAK1; parameters: species or system human, MV4-11 + K-562 + COLO205 + SK-N-BE2 + OVCAR-8; conditions: read-out: apparent Kd, n = 1
CLK1 = system: CLK1; parameters: species or system human, MV4-11 + K-562 + COLO205 + SK-N-BE2 + OVCAR-8; conditions: read-out: apparent Kd, compound concentrations: 100 nM and 1000 nM (sheet 'Samples'), n = 1
CLK4 = system: CLK4; parameters: species or system human, MV4-11 + K-562 + COLO205 + SK-N-BE2 + OVCAR-8; conditions: read-out: apparent Kd, compound concentrations: 100 nM and 1000 nM (sheet 'Samples'), n = 1
CSNK2A1;CSNK2A3 = system: CSNK2A1;CSNK2A3; parameters: species or system human, MV4-11 + K-562 + COLO205 + SK-N-BE2 + OVCAR-8; conditions: read-out: apparent Kd, compound concentrations: 100 nM and 1000 nM (sheet 'Samples'), n = 1
CSNK2A2 = system: CSNK2A2; parameters: species or system human, MV4-11 + K-562 + COLO205 + SK-N-BE2 + OVCAR-8; conditions: read-out: apparent Kd, compound concentrations: 100 nM and 1000 nM (sheet 'Samples'), n = 1
Q6ZSR9 = Q6ZSR9 (human, UniProt Q6ZSR9); parameters: species or system MV4-11 + K-562 + COLO205 + SK-N-BE2 + OVCAR-8; conditions: read-out: apparent Kd, compound concentrations: 100 nM and 1000 nM (sheet 'Samples'), n = 1
Sequence of Q6ZSR9 (Q6ZSR9 whole entry, looked up): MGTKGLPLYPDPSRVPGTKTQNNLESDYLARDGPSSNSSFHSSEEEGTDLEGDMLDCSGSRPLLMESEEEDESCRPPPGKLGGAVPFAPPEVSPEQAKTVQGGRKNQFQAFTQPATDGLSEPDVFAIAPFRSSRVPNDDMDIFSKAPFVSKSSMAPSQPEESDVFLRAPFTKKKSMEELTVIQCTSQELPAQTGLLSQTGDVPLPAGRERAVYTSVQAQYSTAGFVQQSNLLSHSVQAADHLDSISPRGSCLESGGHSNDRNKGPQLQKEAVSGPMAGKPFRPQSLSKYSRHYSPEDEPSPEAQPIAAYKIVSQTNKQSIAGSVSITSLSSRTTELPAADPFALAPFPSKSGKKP

BMP2K = system: BMP2K; parameters: species or system human, MV4-11 + K-562 + COLO205 + SK-N-BE2 + OVCAR-8; conditions: read-out: apparent Kd, compound concentrations: 100 nM and 1000 nM (sheet 'Samples'), n = 1
GAK = system: GAK; parameters: species or system human, MV4-11 + K-562 + COLO205 + SK-N-BE2 + OVCAR-8; conditions: read-out: apparent Kd, compound concentrations: 100 nM and 1000 nM (sheet 'Samples'), n = 1
MELK = system: MELK; parameters: species or system human, MV4-11 + K-562 + COLO205 + SK-N-BE2 + OVCAR-8; conditions: read-out: apparent Kd, compound concentrations: 100 nM and 1000 nM (sheet 'Samples'), n = 1
FLT4 = system: FLT4; parameters: species or system human, MV4-11 + K-562 + COLO205 + SK-N-BE2 + OVCAR-8; conditions: read-out: apparent Kd; compound concentrations: 100 nM and 1000 nM (sheet 'Samples'), CATDS: 8.0407033957096193E-3; n = 1
GSK3A = system: GSK3A; parameters: species or system human, MV4-11 + K-562 + COLO205 + SK-N-BE2 + OVCAR-8; conditions: read-out: apparent Kd; compound concentrations: 100 nM and 1000 nM (sheet 'Samples'), CATDS: 2.6961640495366201E-2; n = 1
GSK3B = system: GSK3B; parameters: species or system human, MV4-11 + K-562 + COLO205 + SK-N-BE2 + OVCAR-8; conditions: read-out: apparent Kd; compound concentrations: 100 nM and 1000 nM (sheet 'Samples'), CATDS: 2.05762593754709E-2; n = 1
NUAK1 = system: NUAK1; parameters: species or system human, MV4-11 + K-562 + COLO205 + SK-N-BE2 + OVCAR-8; conditions: read-out: apparent Kd; compound concentrations: 100 nM and 1000 nM (sheet 'Samples'), CATDS: 0.191214314920645; n = 1
PAK4 = system: PAK4; parameters: species or system human, MV4-11 + K-562 + COLO205 + SK-N-BE2 + OVCAR-8; conditions: read-out: apparent Kd; compound concentrations: 100 nM and 1000 nM (sheet 'Samples'), CATDS: 1.6910585220633E-2; n = 1
PKN1 = system: PKN1; parameters: species or system human, MV4-11 + K-562 + COLO205 + SK-N-BE2 + OVCAR-8; conditions: read-out: apparent Kd; compound concentrations: 100 nM and 1000 nM (sheet 'Samples'), CATDS: 1.2984656701456401E-2; n = 1
PKN3 = system: PKN3; parameters: species or system human, MV4-11 + K-562 + COLO205 + SK-N-BE2 + OVCAR-8; conditions: read-out: apparent Kd; compound concentrations: 100 nM and 1000 nM (sheet 'Samples'), CATDS: 6.8634871166861197E-3; n = 1
PRKAG1 = system: PRKAG1; parameters: species or system human, MV4-11 + K-562 + COLO205 + SK-N-BE2 + OVCAR-8; conditions: read-out: apparent Kd; compound concentrations: 100 nM and 1000 nM (sheet 'Samples'), CATDS: 1.7529215817932601E-2; n = 1
RET = system: RET; parameters: species or system human, MV4-11 + K-562 + COLO205 + SK-N-BE2 + OVCAR-8; conditions: read-out: apparent Kd; compound concentrations: 100 nM and 1000 nM (sheet 'Samples'), CATDS: 2.8395704553292499E-2; n = 1
SIK2 = system: SIK2; parameters: species or system human, MV4-11 + K-562 + COLO205 + SK-N-BE2 + OVCAR-8; conditions: read-out: apparent Kd; compound concentrations: 100 nM and 1000 nM (sheet 'Samples'), CATDS: 1.8714442667333402E-2; n = 1

## O=C1N=C(NCCCc2ccccc2)S/C1=C\c1ccc2ncccc2c1 [RO4493941-000]
AAK1; compound concentrations: 100 nM and 1000 nM (sheet 'Samples'), CATDS: 6.7611203009870793E-2
  potency estimated from few doses: 1120 nM
CLK1; CATDS: 8.49411754848379E-2
  potency estimated from few doses: 528 nM
CLK4; CATDS: 0.15877377246004401
  potency estimated from few doses: 105 nM
CSNK2A1;CSNK2A3; CATDS: 0.35522502931524602
  potency estimated from few doses: 22 nM
CSNK2A2; CATDS: 0.347313618598384
  potency estimated from few doses: 22.8 nM
Q6ZSR9; CATDS: 7.1931032695021699E-2
  potency estimated from few doses: 898 nM

## COC(=O)c1cccc(NC(=O)NC2CCN(c3ccnc(Nc4cc(OC)c(OC)c(OC)c4)n3)C2)c1 (stereo not drawn) [GSK1379767A]
AAK1; compound concentrations: 100 nM and 1000 nM (sheet 'Samples'), CATDS: 0.10680715656565699
  potency estimated from few doses: 1510 nM

## c1ccc(-c2n[nH]cc2Nc2ccnc3ccccc23)nc1 [GW694077X]
AAK1; compound concentrations: 100 nM and 1000 nM (sheet 'Samples'), CATDS: 0.15981280907647699
  potency estimated from few doses: 22.9 nM
BMP2K; CATDS: 0.12898106830803699
  potency estimated from few doses: 31.6 nM
CLK1; CATDS: 6.3259021647505201E-2
  potency estimated from few doses: 116 nM
CLK4; CATDS: 2.8276062957920199E-2
  potency estimated from few doses: 948 nM
CSNK2A1;CSNK2A3; CATDS: 2.9027112719044901E-2
  potency estimated from few doses: 870 nM
CSNK2A2; CATDS: 2.7289326995804501E-2
  potency estimated from few doses: 1070 nM
GAK; CATDS: 2.8408815024035201E-2
  potency estimated from few doses: 933 nM
MELK; CATDS: 2.6674495002574999E-2
  potency estimated from few doses: 1150 nM
Q6ZSR9; CATDS: 0.16373298432482
  potency estimated from few doses: 22.1 nM

## COc1cc(Nc2nccc(N3CCC(NC(=O)c4cccc(NC(C)=O)c4)C3)n2)cc(OC)c1OC (stereo not drawn) [GSK1379754A]
AAK1; compound concentrations: 100 nM and 1000 nM (sheet 'Samples'), CATDS: 0.175205708840038
  potency estimated from few doses: 410 nM
Q6ZSR9; CATDS: 0.171045295105965
  potency estimated from few doses: 426 nM

## NC(=O)c1cc(-c2ccccc2)cc2c(C3CCNCC3)c[nH]c12 [GSK301362A]
AAK1; compound concentrations:100 nM and 1000 nM (sheet 'Samples')
  potency estimated from few doses: 1980 nM

## O=C(O)C(F)(F)F.O=C(O)C(F)(F)F.O=c1[nH]ccc2nc(N[C@@H]3CCCNC3)nc(Nc3ccc(S(=O)(=O)N4CCOCC4)cc3)c12.O=c1[nH]ccc2nc(N[C@@H]3CCCNC3)nc(Nc3ccc(S(=O)(=O)N4CCOCC4)cc3)c12 [GSK2177277A]
AAK1; compound concentrations: 100 nM and 1000 nM (sheet 'Samples'), CATDS: 1.8142496176493599E-2
  potency estimated from few doses: 64.1 nM
BMP2K; CATDS: 3.1293832570600401E-2
  potency estimated from few doses: 23.6 nM
CSNK2A1;CSNK2A3; CATDS: 9.7881749935300605E-3
  potency estimated from few doses: 292 nM
CSNK2A2; CATDS: 1.40967137709553E-2
  potency estimated from few doses: 111 nM
FLT4
  potency estimated from few doses: 563 nM
GAK; CATDS: 7.9677595893025404E-3
  potency estimated from few doses: 583 nM
GSK3A
  potency estimated from few doses: 30.4 nM
GSK3B
  potency estimated from few doses: 49.8 nM
MELK; CATDS: 1.3446305906565099E-2
  potency estimated from few doses: 125 nM
NUAK1
  potency estimated from few doses: 2.02 nM
PAK4
  potency estimated from few doses: 74.2 nM
PKN1
  potency estimated from few doses: 136 nM
PKN3
  potency estimated from few doses: 1090 nM
PRKAG1
  potency estimated from few doses: 68.8 nM
Q6ZSR9; CATDS: 1.64498976329738E-2
  potency estimated from few doses: 78.7 nM
RET
  potency estimated from few doses: 27.8 nM
SIK2
  potency estimated from few doses: 60.1 nM
